# Rows were chosen to be rich in hits. Some 2.5% of all compounds tested hit in one or more screens of this group.
# Pol eta inh – qHTS for Inhibitors of Polymerase Eta; recombinant Pol eta, fluorescent DNA replication assay; AID 588591, 2011; 390,000 tested, 1.2% active; Potency, µM (series often up to 114 µM), actives largely listed as inhibitors
#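 Fluorescent replication assay: 50 nM final substrate added after a 15 min room-temperature compound preincubation with 10 nM enzyme. Signal taken at 0 min and again at 10 min.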
# L3MBTL1 inh – qHTS Assay for the Inhibitors of L3MBTL1; Lethal(3)malignant brain tumor-like protein 1 (Homo sapiens), Q9Y468; Potency, µM (titrated, usually from 57.1 µM), most hits filed as inhibitors; 230,000 tested, 0.66% active; AlphaScreen L3MBTL1–H3K9me1 peptide binding; note: nearly all actives have a fitted effect of over 60% in size
# Target sequence (Q9Y468 whole entry, looked up): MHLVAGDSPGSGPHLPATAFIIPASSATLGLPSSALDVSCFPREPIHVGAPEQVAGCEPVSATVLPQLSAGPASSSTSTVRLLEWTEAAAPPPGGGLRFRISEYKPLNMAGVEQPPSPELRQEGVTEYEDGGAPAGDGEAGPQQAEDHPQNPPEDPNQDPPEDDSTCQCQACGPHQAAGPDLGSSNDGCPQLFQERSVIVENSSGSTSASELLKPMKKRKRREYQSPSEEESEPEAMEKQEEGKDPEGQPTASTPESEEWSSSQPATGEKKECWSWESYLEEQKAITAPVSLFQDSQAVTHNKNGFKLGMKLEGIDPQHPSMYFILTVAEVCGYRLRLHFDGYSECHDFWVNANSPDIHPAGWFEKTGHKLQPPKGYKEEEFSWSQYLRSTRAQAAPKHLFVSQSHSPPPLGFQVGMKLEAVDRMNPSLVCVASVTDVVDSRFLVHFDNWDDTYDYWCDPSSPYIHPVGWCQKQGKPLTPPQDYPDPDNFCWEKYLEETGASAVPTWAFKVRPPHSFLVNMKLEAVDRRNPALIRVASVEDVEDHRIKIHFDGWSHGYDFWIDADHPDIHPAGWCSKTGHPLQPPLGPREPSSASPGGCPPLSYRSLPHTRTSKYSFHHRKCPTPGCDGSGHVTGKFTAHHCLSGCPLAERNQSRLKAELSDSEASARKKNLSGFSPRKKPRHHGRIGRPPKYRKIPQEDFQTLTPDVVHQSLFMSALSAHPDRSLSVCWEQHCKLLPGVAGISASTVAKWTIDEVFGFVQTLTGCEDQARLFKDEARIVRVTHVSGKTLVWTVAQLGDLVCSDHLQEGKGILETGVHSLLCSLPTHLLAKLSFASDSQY
#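 AlphaScreen proximity signal between nickel-chelate acceptor and streptavidin donor beads (final 10 ug/mL) reports binding of 50 nM L3MBTL1 to 75 nM biotin-H3 K9me1 peptide; complex incubated with compounds 30 min at room temperature; cefsulodin titration as control.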
# Pol beta inh – qHTS Assay for Inhibitors of DNA Polymerase Beta | 340,000 tested, 1.3% active | P06746 | Pol beta primer extension/strand displacement, fluorescence kinetic | Potency, µM (titrated, usually from 114 µM), usual class: inhibitors
#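 Enzyme-only controls used 10 nM Pol beta; buffer lacking enzyme served as negative control. Compound preincubated 15 min, then 50 nM substrate added; 0 and 10 min reads at room temperature.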
# WRN helicase inh – qHTS for Inhibitors of WRN Helicase | WRN helicase unwinding, fluorescent forked duplex, kinetic | Potency, µM (titrated, usually from 114 µM), most hits filed as inhibitors | AID 651768, 2012 | Bifunctional 3'-5' exonuclease/ATP-dependent helicase WRN (Homo sapiens), Q14191 | 360,000 tested, 0.46% active; note: nearly all actives have a fitted effect of over 55% in size
#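 Primary qHTS, 1536-well format. 20 nM WRN + compound, 15 min RT; start with 100 nM forked fluorophore/quencher duplex, 2 mM ATP (final); kinetic read ex 525/em 598 nm.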
# Pol kappa inh – qHTS for Inhibitors of Polymerase Kappa | purified Pol kappa, fluorescent DNA synthesis assay, 10 min | DNA polymerase kappa (Homo sapiens), Q9UBT6 | 400,000 tested, 0.53% active | Potency, µM (top dose mostly 107 µM), usual class: inhibitors
#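 Inhibition of 10 nM Pol kappa is measured by a fluorescent read-out at 0 and 10 min following addition of 50 nM substrate (final), with a 15-min room-temperature compound preincubation.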
# POLI inh – qHTS for Inhibitors of Polymerase Iota | DNA polymerase iota (Homo sapiens), Q9UNA4 | Pol iota fluorescent replication assay, 10 min | Potency, µM (top dose mostly 115 µM), actives largely listed as inhibitors | 390,000 tested, 1% active | AID 588590, 2011
#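 Pol iota at 10 nM preincubated 15 min with compounds at room temperature; reaction started with fluorescent substrate, 50 nM final. Fluorescence read kinetically at 0 and 10 min; buffer-only wells as negative control.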
# Numbers stand for hits; – = inactive; ? = inconclusive; · = no result shown; ! = a repeat was not active; [ ] = remark or other dose. Calls come from the whole dose curve; as a rule, active = well fitted curve in the direction sought with a large enough effect; inconclusive = small, poorly fitted or top-dose-only effect, or another doubt; inactive = no such curve, though single readings can be large; an effect the other way counts as inactive or inconclusive.
SMILES,Pol eta inh,L3MBTL1 inh,Pol beta inh,WRN helicase inh,Pol kappa inh,POLI inh
Cc1nc2sc(C(=O)N(C)c3ccccc3)c(NC(=O)c3ccccc3Cl)c2c(C)c1C,·,·,–,·,–,–
COc1ccc(-c2cn3c(n2)sc2cc(C(=O)NCCCN4CCCCC4)ccc23)cc1,?,·,–,·,–,–
Cc1ccc(N=C2NC(=O)/C(=C/c3cccs3)S2)cc1C,–,–,10µM,–,–,–
O=C(O)CCc1ccc(-c2ccc(Br)cc2)n1Cc1ccco1,56.2µM,–,?,–,–,50.1µM
O=C1CC(N2CCC(c3nc4ccccc4o3)CC2)C(=O)N1 (stereo not drawn),–,–,–,–,–,–
Cn1c(=O)c(C#N)c(-c2ccc(F)cc2)c2cc(C(=O)c3cc(Cl)cc(Cl)c3O)cnc21,39.8µM,–,?,–[11.6 µM],–,?
Cc1ccc(C)c(NC(=O)CSc2nnc3[nH]c(=O)cc(-c4ccccc4)n23)c1,–,·,–,·,–,–
CCC(=O)Nc1ccc2nc3c(=O)n(C)c(=O)n(C)c3nc2c1,–,·,–,·,–,–
CC1=NN(c2ccc(C(=O)O)cc2)C(=O)/C1=C/c1ccc(-c2ccccc2F)o1,·,·,–,·,·,·
Cc1cc(O)ccc1N=Cc1c(C(F)(F)F)[nH][nH]c1=O,–,–,14.1µM,–,–,8.91µM
CN1CCN(c2ccc(CNS(=O)(=O)Cc3ccc(Cl)cc3)cc2)CC1,–,4.47µM,–,–,–,–
[O-]c1c[n+](-c2ccc(-[n+]3cc([O-])on3)cc2)no1,45µM,?,7.1µM,–[11.6 µM],–,?
Cc1ccc(NC(=S)NNc2ccc(C(=O)O)cc2[N+](=O)[O-])cc1C,–,·,·,–,–,?
COc1ccc(N=C2NC(=O)/C(=C/C=C/c3ccccc3)S2)cc1,–,·,–,–,–,–
C#CCOCCOCCOCCNc1nc(N2CCN(C(=O)CCCCCCCCCCNC(=O)[C@@H](CCSC)n3cc(CCO)nn3)CC2)nc(N2CCN(C(=O)CCCCCCCCCCNC(=O)[C@H]([C@@H](C)CC)n3cc(CCCCN=C(N)N)nn3)CC2)n1,79.4µM,–,·,?,–,?
COCCCNC(=O)C1CC(=O)N(CCc2ccc(OC)c(OC)c2)C1 (stereo not drawn),32µM,–,–,–,–,–
COc1ccc(NC(=O)/C(C#N)=C\c2ccc(Br)o2)cc1,?,·,?,?,79µM,10µM
CC(C)NC(=O)c1cc(-c2ccc(F)cc2OC(C)C)n[nH]1,·,·,·,–,·,·
CC(=O)NC(Cc1c[nH]c2ccccc12)C(=O)NCc1ccco1 (stereo not drawn),–,·,–,–,–,–
CCCC[n+]1ccn(-c2nc3ccccc3nc2[N-]S(=O)(=O)c2cccs2)c1,–,–,17.8µM,–,–,–
NC(=O)CC1Nc2cccc3cccc(c23)NC1=O (stereo not drawn),?,–,6.3µM,–,–,?
Cc1ccc(OCC2Cn3c(nc4c3c(=O)[nH]c(=O)n4C)O2)cc1C (stereo not drawn),–,·,–,–,–,–
CCCCCCCCCC[N+](C)(C)CC/C=C1/c2ccccc2Sc2ccc(Cl)cc21,–,·,40µM,–,–,–
CCCc1ccc(OC(=O)c2cccs2)cc1,–,·,–,–,–,?
Cc1ccc2nc(-c3ccc(NC(=O)CSCC(=O)O)cc3)sc2c1,–,–,–,–,–,–
SMILES,Pol eta inh,L3MBTL1 inh,Pol beta inh,WRN helicase inh,Pol kappa inh,POLI inh
CC(C)c1cccc(-c2ccc3c(c2)S(=O)(=O)c2cccc(C(=O)NCc4ccco4)c2C3=O)c1,40µM,–,·,–[11.6 µM],?,?
O=C(O)c1ccc(CSCc2ccccc2Cl)o1,–,·,–,–,–,–
CCCCCn1c(C)c2c(OCC)cccc(=O)c2c1C,–,·,–,–,–,?
COc1ccc(S(=O)(=O)NCC(=O)N(CC(=O)NCC2CCCO2)Cc2ccccc2)cc1 (stereo not drawn),?,·,–,–,–,–
COc1cc(Cl)c(C)cc1NC(=O)CCn1c(=O)c2cccn2c2cccnc21,79.4µM,·,–,·,–,–
CC(=O)Oc1ccc2nonc2c1OC(C)=O,·,·,·,·,3.16µM,3.55µM
CSc1nnc(NC(=O)CCc2ccccc2)s1,–,–,–,–,–,–
C=CCn1c(SCC(=O)c2ccc(O)c(O)c2)nnc1-c1cccc(OC)c1,11.2µM,?,·,?,31.6µM,?
Cn1cc(C2=C(c3cn(CCCSC(=N)N)c4ccccc34)C(=O)NC2=O)c2ccccc21,·,·,·,·,–,89µM
O=C(O)CC(Sc1n[nH]c(=S)s1)C(=O)O (stereo not drawn),–,–,25µM,–,–,?
COc1cccc(C(=O)NCC2CCN(c3ccc(S(=O)(=O)N4CCOCC4)cc3)CC2)c1,–,–,40µM,–,–,–
C/C(=C\c1ccc(C(=O)O)cc1)c1ccc2c(c1)C(C)(C)CCC2(C)C,?,–,?,–,?,32µM!
COc1cc(CN(C(=O)c2ccco2)C2CCS(=O)(=O)C2)cc(OC)c1OC (stereo not drawn),–,·,–,–,–,–
N#CCC(=O)Nc1ccc(C(=O)OCC(=O)c2ccc3c(c2)NC(=O)CO3)cc1,?,–,·,?,?,22µM
COc1ccc(N2CCN(C3CCCN(Cc4ccc(F)cc4Cl)C3)CC2)cc1 (stereo not drawn),–,–,–,–,–,–
O=C(NCC(c1ccc(F)cc1)N1CCOCC1)c1ccc([N+](=O)[O-])o1 (stereo not drawn),–,–,·,–,–,–

# Screens deposited in PubChem by National Center for Advancing Translational Sciences (NCATS).
